Experimental data: PubChem BioAssay (Tox21)
Values joined by “and” are separate entries in the source; they are usually repeats but may differ in a detail not shown here. Equal entries are not always repeated. Results filed as inconclusive are left out. A structure can be active in one record and inactive in another. Active and inactive are the calls of the source. Unless noted, the call rests on the fitted dose curve.

What was measured:
[1] = Nuclear factor erythroid 2-related factor 2/antioxidant responsive element (Nrf2/ARE) small molecule agonists: qHTS cell viability counter screen in human keratinocytes (AID 1919968; active means well fitted curve in the direction sought with a large enough effect in the repeat runs; an effect the other way counts as inactive or inconclusive; further: nearly all actives have a fitted effect of over 55% in size)
In short: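 CellTiter-Fluor fluorescence, read 1 h after reagent, gave viability in the same wells as the ARE-luciferase assay. KeratinoSens cells (1,500/well) had 23 h compound exposure at 37 C/5% CO2 following 5 h plating.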

[2] = Nuclear factor erythroid 2-related factor 2/antioxidant responsive element (Nrf2/ARE) small molecule agonists: luciferase reporter gene qHTS assay in human keratinocytes (AID 1919969); further: nearly all actives have a fitted effect of over 35% in size; further: potency means the concentration at half of the fitted maximal effect
[3] = molecular target: Gonadotropin-releasing hormone receptor (Homo sapiens) (UniProt P30968); experiment: Human gonadotropin-releasing hormone receptor (GnRHR) small molecule agonists, calcium flux assay in GnRHR-HEK293 cells (AID 1920063); further: nearly all actives have a fitted effect of over 35% in size
Gonadotropin-releasing hormone receptor (Homo sapiens), sequence (P30968 whole entry, looked up): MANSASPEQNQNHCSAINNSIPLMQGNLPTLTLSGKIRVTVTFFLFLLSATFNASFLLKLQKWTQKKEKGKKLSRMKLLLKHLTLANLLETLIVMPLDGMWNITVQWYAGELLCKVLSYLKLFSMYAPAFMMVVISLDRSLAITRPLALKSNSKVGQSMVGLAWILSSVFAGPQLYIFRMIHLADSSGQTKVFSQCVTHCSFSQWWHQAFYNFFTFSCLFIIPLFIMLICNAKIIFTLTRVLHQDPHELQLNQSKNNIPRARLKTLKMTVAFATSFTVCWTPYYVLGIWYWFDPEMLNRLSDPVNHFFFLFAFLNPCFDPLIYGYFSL
In short: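 Agonist mode: compounds at 15 concentrations, in triplicate, went onto calcium dye-loaded GnRHR-HEK293 cells. Intracellular calcium was then followed as 480/540 nm fluorescence at 1 s intervals over 3 min.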

[4] = molecular target: KiSS-1 receptor (Homo sapiens) (UniProt Q969F8); experiment: Human kisspeptin (KISS1R) small molecule agonists, calcium flux assay in KISS1R-HEK293 cells (AID 1920064; active means well fitted curve in the direction sought with a large enough effect in the repeat runs; an effect the other way counts as inactive or inconclusive)
KiSS-1 receptor (Homo sapiens), sequence (Q969F8 whole entry, looked up): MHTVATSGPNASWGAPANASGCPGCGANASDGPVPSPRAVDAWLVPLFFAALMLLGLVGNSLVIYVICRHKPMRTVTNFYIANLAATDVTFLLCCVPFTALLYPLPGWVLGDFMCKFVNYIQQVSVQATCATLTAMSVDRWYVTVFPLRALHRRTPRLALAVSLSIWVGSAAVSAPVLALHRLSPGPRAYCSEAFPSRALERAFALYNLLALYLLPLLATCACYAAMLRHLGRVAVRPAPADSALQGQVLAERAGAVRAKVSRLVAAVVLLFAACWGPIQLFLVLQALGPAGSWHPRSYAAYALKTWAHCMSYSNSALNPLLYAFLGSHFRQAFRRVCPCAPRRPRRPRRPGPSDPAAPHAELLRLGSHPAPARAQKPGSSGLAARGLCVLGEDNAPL
In short: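 Agonist mode: intracellular calcium rise tracked at 1 s intervals over 3 min (480/540 nm) immediately after compound addition to dye-loaded KISS1R-HEK293 stable cells. Each compound tested at 15 concentrations in triplicate.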

[5] = G protein-coupled receptor (GPCR) small molecule agonists, calcium flux assay: HEK293 wild type cell line counter screen (AID 1920065)
In short: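 Calcium flux counter screen: compound added in agonist mode at 15 concentrations in triplicate to dye-loaded parental HEK293 cells. Fluorescence (480/540) read kinetically for 3 min; ATP served as positive control.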

[6] = p53 small molecule agonists, cell-based qHTS assay with human liver microsomes: qHTS cell viability counter screen (AID 1963579); further: nearly all actives have a fitted effect of over 45% in size
In short: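 Luminescent CellTiter-Glo read-out, 30 min at room temperature, gauged cytotoxicity in p53RE-bla cells exposed 16 h at 37 C to DMSO-dissolved compounds with metabolic activation by human liver microsomes and NADPH, each 0.5 mg/mL final.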

[7] = p53 small molecule agonists, cell-based qHTS assay with rat liver microsomes: qHTS cell viability counter screen (AID 1963580); further: nearly all actives have a fitted effect of over 45% in size
In short: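 Luminescent ATP readout (CellTiter-Glo, 30 min at room temperature) reports viability of p53RE-bla HCT-116 cells after 16 h at 37 C with test compounds under metabolic activation by rat liver microsomes and NADPH at 0.5 mg/mL final each.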

[8] = p53 small molecule agonists, cell-based qHTS assay: qHTS cell viability counter screen (AID 1963581); further: nearly all actives have a fitted effect of over 45% in size
In short: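 Counter screen read by CellTiter-Glo luminescence (ATP content, 30 min at room temperature), run in the same wells as the beta-lactamase reporter read. HCT-116 p53RE-bla cells saw compounds for 16 h at 37 C.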

[9] = cAMP Responsive Elements (CRE) small molecule agonists, cell-based qHTS assay (AID 1963590)
In short: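 Agonist mode: compound added to CRE-bla HEK 293T cells (2,000/well, 18 h after plating) for 3 h at 37 C/5% CO2. Reporter activity detected via FRET beta-lactamase substrate, 2 h room-temperature loading.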

[10] = cAMP Responsive Elements (CRE) small molecule antagonists, cell-based qHTS assay (AID 1963591; active means well fitted inhibition curve with a large enough effect in the signal ratio in the repeat runs, not every such curve was filed as active; the % refers to the signal ratio)
In short: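 Antagonist mode: compounds are added alongside the adenylyl cyclase activator NKH477 (0.25 uM final) to CRE-bla HEK293T cells for 3 h. LiveBLAzer FRET substrate, 2 h at room temperature, reports bla expression.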

[11] = molecular target: Beta-2 adrenergic receptor (Homo sapiens) (UniProt P07550); experiment: Adrenergic beta2 receptor (ADRB2) small molecule antagonists, cell-based qHTS assay (AID 1963592); further: series mostly up to about 92 µM; nearly all actives have a fitted effect of over 50% in size
Beta-2 adrenergic receptor (Homo sapiens), sequence (P07550 whole entry, looked up): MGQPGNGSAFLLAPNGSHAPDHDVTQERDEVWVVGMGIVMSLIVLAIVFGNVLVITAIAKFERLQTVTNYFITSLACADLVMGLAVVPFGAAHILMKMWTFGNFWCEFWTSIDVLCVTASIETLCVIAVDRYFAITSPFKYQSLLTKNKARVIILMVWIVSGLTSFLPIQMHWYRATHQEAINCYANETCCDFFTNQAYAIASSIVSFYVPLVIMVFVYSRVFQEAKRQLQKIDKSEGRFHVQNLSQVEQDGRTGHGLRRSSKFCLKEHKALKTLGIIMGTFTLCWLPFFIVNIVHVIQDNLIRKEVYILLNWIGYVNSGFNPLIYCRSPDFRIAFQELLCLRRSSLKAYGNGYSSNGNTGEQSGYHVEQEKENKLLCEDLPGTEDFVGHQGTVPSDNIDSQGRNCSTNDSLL
In short: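 Assay format: CHO-ADRB2 cells, 18-20hr seeding at 37C/5% CO2, then compound plus 1nM isoproterenol agonist mix for 0.5hr RT. Homogeneous time-resolved fluorescence cAMP detection after 1hr, expressed as 665/615 nm ratio.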

[12] = molecular target: Beta-2 adrenergic receptor (Homo sapiens) (UniProt P07550); experiment: Adrenergic beta2 receptor (ADRB2) small molecule agonists, cell-based qHTS assay (AID 1963593);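 further: CHO cells stably overexpressing human ADRB2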
In short: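 CHO cells stably over-expressing ADRB2 were plated overnight at 37C, then dosed with compounds plus a stimulation mix containing 100uM IBMX and 25uM Ro-20-1724 for 0.5hr at room temperature. cAMP was measured by HTRF competition, 1hr.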

[13] = molecular target: D(2) dopamine receptor (Homo sapiens) (UniProt P14416); experiment: Dopamine D2 receptor (DRD2) small molecule agonists, cell-based qHTS assay (AID 1963594); further: nearly all actives have a fitted effect of over 35% in size; further: potency means the concentration at half of the fitted maximal effect
D(2) dopamine receptor (Homo sapiens), sequence (P14416 whole entry, looked up): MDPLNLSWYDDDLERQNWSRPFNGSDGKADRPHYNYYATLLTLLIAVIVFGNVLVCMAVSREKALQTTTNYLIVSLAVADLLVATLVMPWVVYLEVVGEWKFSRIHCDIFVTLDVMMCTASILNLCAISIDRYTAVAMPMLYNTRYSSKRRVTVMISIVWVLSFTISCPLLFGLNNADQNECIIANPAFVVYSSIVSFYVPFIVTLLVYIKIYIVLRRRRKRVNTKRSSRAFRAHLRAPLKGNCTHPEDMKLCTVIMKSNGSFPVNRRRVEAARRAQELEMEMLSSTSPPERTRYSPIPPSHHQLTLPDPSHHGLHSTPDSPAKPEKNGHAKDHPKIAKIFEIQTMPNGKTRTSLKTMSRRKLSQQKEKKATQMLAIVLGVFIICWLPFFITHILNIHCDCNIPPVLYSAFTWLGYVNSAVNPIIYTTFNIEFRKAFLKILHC
In short: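 HEK293 cells stably expressing DRD2 were cultured 24 h at 37 C, then given Ro20-1724 (0.1 mM final) and compounds for 10 min at room temperature. NKH477 (200nM) was then added for 30 min. cAMP was read by HTRF.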

[14] = molecular target: D(2) dopamine receptor (Homo sapiens) (UniProt P14416); experiment: Dopamine D2 receptor (DRD2) small molecule antagonists, cell-based qHTS assay (AID 1963595; active means well fitted inhibition curve with a large enough effect in the signal ratio in the repeat runs, with a control signal flat; the % refers to the signal ratio)
In short: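 Stable D2 receptor HEK293 line, 24 h after seeding. Compound preincubated 10 min, then quinpirole (12 nM) with forskolin analogue NKH477 (200 nM), 30 min, room temperature. Detection by time-resolved FRET of cAMP.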

[15] = molecular target: 5-hydroxytryptamine receptor 2A (Homo sapiens) (UniProt P28223); experiment: 5-hydroxytryptamine receptor 2A (HTR2A) small molecule antagonists, cell-based qHTS assay (AID 1963586); further: nearly all actives have a fitted effect of over 45% in size
5-hydroxytryptamine receptor 2A (Homo sapiens), sequence (P28223 whole entry, looked up): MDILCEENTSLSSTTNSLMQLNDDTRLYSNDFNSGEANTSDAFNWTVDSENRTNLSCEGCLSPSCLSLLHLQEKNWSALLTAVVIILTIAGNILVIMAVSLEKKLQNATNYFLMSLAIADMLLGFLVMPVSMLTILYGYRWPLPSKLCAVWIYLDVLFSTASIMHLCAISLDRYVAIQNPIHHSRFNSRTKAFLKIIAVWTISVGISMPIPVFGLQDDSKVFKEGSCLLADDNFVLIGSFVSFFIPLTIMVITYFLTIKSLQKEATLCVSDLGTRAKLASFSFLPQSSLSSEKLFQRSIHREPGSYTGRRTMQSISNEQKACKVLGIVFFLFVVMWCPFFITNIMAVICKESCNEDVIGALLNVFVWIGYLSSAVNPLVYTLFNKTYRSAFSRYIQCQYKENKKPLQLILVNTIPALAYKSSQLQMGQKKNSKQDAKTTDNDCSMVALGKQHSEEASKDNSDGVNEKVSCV
In short: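 CHO cells stably expressing human HTR2A were plated for 18 h at 37 C, then loaded with calcium dye for 1 h. Compounds were preincubated 5 min at room temperature before DOI (4 nM solution) was added. Kinetic fluorescence was read for 3 min.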

[16] = molecular target: 5-hydroxytryptamine receptor 2A (Homo sapiens) (UniProt P28223); experiment: 5-hydroxytryptamine receptor 2A (HTR2A) small molecule agonists, cell-based qHTS assay (AID 1963587); further: nearly all actives have a fitted effect of over 30% in size
In short: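 HTR2A-CHO cells, plated 18 h at 37 C/5% CO2, dye-loaded 1 h at 37 C; compounds in DMSO added by pin tool (agonist mode). Intracellular calcium flux read as kinetic fluorescence on FDSS over 2 min at 1 s intervals.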

[17] = molecular target: Muscarinic acetylcholine receptor M1 (Homo sapiens) (UniProt P11229); experiment: Cholinergic receptor muscarinic 1 (CHRM1) small molecule antagonists, cell-based qHTS assay (AID 1963588); further: nearly all actives have a fitted effect of over 40% in size
Muscarinic acetylcholine receptor M1 (Homo sapiens), sequence (P11229 whole entry, looked up): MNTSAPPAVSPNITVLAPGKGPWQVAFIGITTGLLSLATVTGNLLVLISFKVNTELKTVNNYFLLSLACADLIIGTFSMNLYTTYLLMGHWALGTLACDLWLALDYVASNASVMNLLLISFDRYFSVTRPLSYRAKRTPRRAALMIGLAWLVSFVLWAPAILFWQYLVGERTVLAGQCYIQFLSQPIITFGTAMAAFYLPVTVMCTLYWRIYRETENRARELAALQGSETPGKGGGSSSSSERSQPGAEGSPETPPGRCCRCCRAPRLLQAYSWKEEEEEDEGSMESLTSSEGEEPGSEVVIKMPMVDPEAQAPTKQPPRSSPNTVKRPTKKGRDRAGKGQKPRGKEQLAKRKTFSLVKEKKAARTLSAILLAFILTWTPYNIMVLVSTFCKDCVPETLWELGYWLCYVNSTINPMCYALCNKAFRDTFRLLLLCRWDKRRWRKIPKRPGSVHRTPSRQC
In short: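 Compounds were tested at 15 concentrations in three independent runs. Dye-loaded CHRM1-CHO cells were exposed 5 min at room temperature before stimulation by acetylcholine added at 50nM. Intracellular calcium was read kinetically on FDSS for 3 min.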

[18] = molecular target: Muscarinic acetylcholine receptor M1 (Homo sapiens) (UniProt P11229); experiment: Cholinergic receptor muscarinic 1 (CHRM1) small molecule agonists, cell-based qHTS assay (AID 1963589); further: nearly all actives have a fitted effect of over 35% in size
In short: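 Agonist-mode calcium-flux screen: compounds at 15 concentrations, three independent runs, were pin-transferred onto dye-loaded human CHRM1-CHO cells. Fluorescence was then recorded kinetically every second over minutes.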

[19] = p53 small molecule agonists, cell-based qHTS assay (AID 1963582; active means well fitted activation curve with a large enough effect in the signal ratio in the repeat runs, not every such curve was filed as active; the % refers to the signal ratio)
In short: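 Read-out is beta-lactamase FRET fluorescence after 2 h at room temperature with LiveBLAzer B/G substrate. p53 response element-bla cells were treated 16 h at 37 C with compounds in DMSO, added 5 h after seeding.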

[20] = p53 small molecule agonists, cell-based qHTS assay with human liver microsomes (AID 1963577);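 further: p53 response element beta-lactamase reporter cells with liver microsomes plus NADPH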
In short: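 p53RE-bla cells; 5 h settle, 37 C/5% CO2; cpd + HLM 0.5 mg/mL + NADPH 0.5 mg/mL (final); 16 h 37 C; LiveBLAzer 2 h RT dark; fluorescence readout.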
On the % scale 0 is the no-effect control and ±100 the full control effect.

CN(C)/N=N/c1nc[nH]c1C(N)=O
inactive: Potency [1] | Potency [2] | Potency [3] | Potency [4] | Potency [5] | Potency [6] | Potency [7] | Potency [8] | Potency [9] | Potency [10] | Potency [11] | Potency [12] | Potency [13] | Potency [14]

CC(c1cc2ccccc2s1)N(O)C(N)=O (configuration not stated)
inactive: Potency [1] | Potency [2] | Potency [3] | Potency [4] | Potency [5] | Potency [6] | Potency [7] | Potency [8] | Potency [9] | Potency [10] | Potency [11] | Potency [12] | Potency [13] | Potency [14]

O=c1[nH]cnc2[nH]ncc12
inactive: Potency [1] | Potency [2] | Potency [3] | Potency [4] | Potency [5] | Potency [6] | Potency [7] | Potency [8] | Potency [9] | Potency [10] | Potency [11] | Potency [13]

COC(=O)/C=C/c1ccccc1
inactive: Potency [1] | Potency [2] | Potency [3] | Potency [4] | Potency [5] | Potency [7] | Potency [8] | Potency [15] | Potency [16] | Potency [17] | Potency [18] | Potency [9] | Potency [10] | Potency [11] | Potency [12] | Potency [13] | Potency [14]

CC(=O)OC1CC(C)OC(C)O1 (configuration not stated)
inactive: Potency [1] | Potency [2] | Potency [3] | Potency [4] | Potency [5] | Potency [6] | Potency [7] | Potency [8] | Potency [16] | Potency [17] | Potency [18] | Potency [9] | Potency [10] | Potency [11] | Potency [12] | Potency [14]

CN(Cc1cnc2nc(N)nc(N)c2n1)c1ccc(C(=O)N[C@@H](CCC(=O)O)C(=O)O)cc1
inactive: Potency [1] | Potency [2] | Potency [3] | Potency [4] | Potency [5] | Potency [6] | Potency [7] | Potency [9] | Potency [10] | Potency [11] | Potency [12] | Potency [13] | Potency [14]

C[C@]12CCC(=O)C=C1CC[C@@H]1[C@@H]2[C@@H](O)C[C@@]2(C)[C@H]1CC[C@]2(O)C(=O)CO
inactive: Potency [1] | Potency [2] | Potency [3] | Potency [4] | Potency [5] | Potency [6] | Potency [7] | Potency [8] | Potency [9] | Potency [10] | Potency [11] | Potency [13] | Potency [14]

CC1=CC[C@@H]2C[C@H]1C2(C)C
inactive: activity change, negative = cytotoxicity [1] -0.0198% [at 19 µM] | activity, positive = activation [2] -20.3% [at 19 µM] | activity change [3] 0.0518% [at 11.8 µM, stronger effect = higher value] | activation [4] -0.901% [at 15.8 µM] | activation [5] -1.47% [at 11.8 µM] | activity change, negative = cytotoxicity [6] -2.33% [at 13.5 µM] | activity change, negative = cytotoxicity [8] -11.2% [at 13.5 µM] | activity, negative = inhibition [15] 6.44% [at 12.7 µM] | activation [16] -0.177% [at 15.9 µM] | activity, negative = inhibition [17] -2.89% [at 12.6 µM] | activation [18] -0.0486% [at 15.8 µM] | activation [9] 0.0762% [at 19 µM] | activity change, negative = inhibition [10] 3.33% [at 18.9 µM] | activation [13] -0.279% [at 19 µM] | activity change, negative = inhibition [14] -2.93% [at 18.9 µM]

C[N+](C)(C)CCO
inactive: Potency [1] | Potency [2] | Potency [3] | Potency [4] | Potency [5] | Potency [6] | Potency [7] | Potency [8] | Potency [9] | Potency [10] | Potency [11] | Potency [12] | Potency [14]

COc1ccc(COC(C)=O)cc1
inactive: Potency [1] | Potency [2] | Potency [3] | Potency [4] | Potency [5] | Potency [6] | Potency [7] | Potency [15] | Potency [16] | Potency [17] | Potency [18] | Potency [9] | Potency [10] | Potency [11] | Potency [12] | Potency [13] | Potency [14]

CN/C(=C\[N+](=O)[O-])NCCSCc1ccc(CN(C)C)o1
inactive: Potency [1] | Potency [2] | Potency [3] | Potency [4] | Potency [5] | Potency [8] | Potency [19] | Potency [9] | Potency [10] | Potency [11] | Potency [12] | Potency [14]
inactive and 17.4 µM (active): Potency [13]

CN=C(NC#N)NCCSCc1nc[nH]c1C
inactive: Potency [1] | Potency [2] | Potency [3] | Potency [4] | Potency [5] | Potency [7] | Potency [8] | Potency [9] | Potency [10] | Potency [11] | Potency [12] | Potency [13] | Potency [14]

c1ccc2c(c1)-c1cccc3c1c-2cc1ccccc13
active: Potency [2] 23.8 µM and 21.7 µM
inactive: Potency [1] | Potency [3] | Potency [4] | Potency [5] | Potency [6] | Potency [7] | Potency [8] | Potency [16] | Potency [17] | Potency [18] | Potency [9] | Potency [11] | Potency [13] | Potency [14]

CCCCCC/C=C/C(=O)OC
inactive: Potency [1] | Potency [2] | Potency [3] | Potency [4] | Potency [20] | Potency [6] | Potency [7] | Potency [8] | Potency [19] | Potency [15] | Potency [16] | Potency [17] | Potency [18] | Potency [9] | Potency [10] | Potency [11] | Potency [13] | Potency [14]

Cc1cc(O)cc(C)c1Cl
inactive: Potency [1] | Potency [2] | Potency [3] | Potency [4] | Potency [5] | Potency [8] | Potency [10] | Potency [11] | Potency [13] | Potency [14]

CC(C(=O)O)c1cccc(C(=O)c2ccccc2)c1 (configuration not stated)
inactive: Potency [1] | Potency [2] | Potency [3] | Potency [4] | Potency [5] | Potency [19] | Potency [11] | Potency [12] | Potency [13] | Potency [14]

CCCSSCCC
inactive: Potency [1] | Potency [2] | Potency [3] | Potency [4] | Potency [20] | Potency [6] | Potency [7] | Potency [8] | Potency [19] | Potency [15] | Potency [16] | Potency [17] | Potency [18] | Potency [9] | Potency [10] | Potency [11] | Potency [12] | Potency [13] | Potency [14]
